Where “and” joins values, the source holds several entries; their conditions need not be identical. Equal entries are not always repeated. Records with an inconclusive call do not appear. The source holds several records for some structures; these can differ, active in one and inactive in another. Calls of active or inactive are those of the source. How the source made its calls, unless noted: active means hit-call score of the fitted dose curve at least 0.9, where 1 is the maximum; inconclusive means response in the unintended direction; inactive means score below 0.9.
Key:
[1] = read-out: sulfotransferase (SULT2A), SULT2A1 (gene 6822); test: CLD_SULT2A_6hr: CellzDirect (CLD) Gene Expression Assay for sulfotransferase (SULT2A) at 6 hours (AID 2283669);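 further: hits raise transcript level above the DMSO vehicle baseline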
Outline: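 Primary human hepatocytes from two donor preparations were dosed daily with chemicals or 0.2% DMSO and harvested at 6 h. Transcript induction read by qNPA chemiluminescence, fitted for gain of signal relative to DMSO; morphology-based cytotoxicity annotated.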

[2] = read-out: Cytochrome P450 (CYP24A1_1), CYP24A1 (gene 1591); test: LTEA_HepaRG_CYP24A1_1: Life Technologies and Expression Analysis (LTEA) Assay for Cytochrome P450 (CYP24A1_1) using HepaRG (AID 2283671; active means hit-call score of the fitted dose curve at least 0.9, where 1 is the maximum; inactive means score below 0.9); settings: mRNA level, 48 h; actives raise or lower the signal
Outline: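 In this test, gene induction or suppression of CYP24A1 in human HepaRG liver cells is measured by qRT-PCR after 48 h chemical treatment (eight concentrations, maximum 100 uM). Values are fitted bidirectionally relative to DMSO.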

[3] = read-out: glucuronosyltransferase (UGT1A1), UGT1A1 (gene 54658); test: CLD_UGT1A1_6hr: CellzDirect (CLD) Gene Expression Assay for glucuronosyltransferase (UGT1A1) at 6 hours (AID 2283672)
Outline: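 Primary human hepatocytes from two donor preparations, dosed with fresh solutions in 0.2% DMSO, harvested at 6 h. UGT1A1 mRNA measured by qNPA chemiluminescence; induction fitted upward versus DMSO.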

[4] = read-out: xenobiotic metabolism (CYP1A1), CYP1A1 (gene 1543); test: CLD_CYP1A1_24hr: CellzDirect (CLD) Gene Expression Assay for xenobiotic metabolism (CYP1A1) at 24 hours (AID 2283673);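 further: CYP1A1 mRNA level by quantitative nuclease protection with chemiluminescence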
Outline: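 Primary human hepatocytes dosed daily with fresh solutions in 0.2% DMSO vehicle. mRNA measured at 24 h by quantitative nuclease protection assay with chemiluminescence; gain-of-signal fit versus DMSO, with morphology-based cytotoxicity flags.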

[5] = read-out: ABC Transporter (ABCB11), ABCB11 (gene 8647); test: CLD_ABCB11_24hr: CellzDirect (CLD) Gene Expression Assay for ABC Transporter (ABCB11) at 24 hours (AID 2283674; active means hit-call score of the fitted dose curve at least 0.9, where 1 is the maximum; inactive means score below 0.9)
Outline: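 Primary human hepatocytes were dosed daily for two days, with 0.2% DMSO vehicle. ABCB11 mRNA induction was measured at 24 hours by quantitative nuclease protection assay with chemiluminescence. Gain of signal was fitted relative to DMSO.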

[6] = read-out: ABC Transporter (ABCB11), ABCB11 (gene 8647); test: CLD_ABCB11_6hr: CellzDirect (CLD) Gene Expression Assay for ABC Transporter (ABCB11) at 6 hours (AID 2283675);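 further: hits raise ABCB11 mRNA level so AC50 marks induction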
Outline: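 Human primary hepatocytes (two donor preparations) given fresh chemical daily at multiple concentrations, vehicle 0.2% DMSO. ABCB11 mRNA induction measured 6 h after dosing by qNPA chemiluminescence versus DMSO; cytotoxicity annotated from morphology.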

[7] = CCTE_Padilla_ZF_144hpf_TERATOSCORE: (Legacy) CCTE's 144 Hour Post-fertilization zebrafish Assay Teratoscore, Padilla Lab (AID 2283679; active means hit-call score of the fitted dose curve at least 0.9, where 1 is the maximum; inactive means score below 0.9;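 on AC50: zebrafish embryos with chorions exposed by immersion from 6-8 hpf to 5 dpf with daily renewal; teratogenicity score from eye scoring of death hatching and malformations at 144 hpf; higher score means more developmental defects relative to DMSO baseline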)
Outline: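 Larvae scored by eye at 144 hpf for death, hatching and malformations after a day in clean Hanks'. Before that, daily-renewed exposure at 80 uM (0.4% DMSO, 26C) from roughly 6-8 hpf through 5 dpf, 4 embryos per chemical.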

[8] = read-out: HMG-CoA synthase (HMGCS2), HMGCS2 (gene 3158); test: CLD_HMGCS2_6hr: CellzDirect (CLD) Gene Expression Assay for HMG-CoA synthase (HMGCS2) at 6 hours (AID 2283682);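 further: actives raise HMGCS2 transcript above the 0.2% DMSO vehicle baseline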
Outline: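 Primary human hepatocytes dosed daily with fresh chemical, 0.2% DMSO vehicle; HMGCS2 mRNA measured at 6 h by qNPA chemiluminescence. Gain of signal fitted against DMSO; cytotoxicity flagged from phase-contrast morphology.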

[9] = read-out: Cytochrome P450 2C19 (Homo sapiens) (UniProt P33261); test: CLD_CYP2C19_6hr: CellzDirect (CLD) Gene Expression Assay for xenobiotic metabolism (CYP2C19) at 6 hours (AID 2283678)
Outline: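 Primary human hepatocytes from two donor preparations were dosed daily, with 0.2% DMSO as vehicle, and harvested 6 h after dosing. CYP2C19 mRNA induction was measured by qNPA chemiluminescence and fitted as gain of signal against DMSO.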

[10] = read-out: Glyceraldehyde-3-phosphate dehydrogenase (Homo sapiens) (UniProt P04406); test: CLD_GAPDH_6hr: CellzDirect (CLD) Gene Expression Assay for Baseline Control (Glyceraldehyde 3-phosphate dehydrogenase) at 6 hours (AID 2283681);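 further: active means increased signal relative to DMSO vehicle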
Outline: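 Primary human hepatocytes from two donor preparations, dosed at multiple concentrations with 0.2% DMSO vehicle; GAPDH mRNA measured 6 h after dosing by chemiluminescent quantitative nuclease protection assay (qNPA) on denatured lysates. Serves as background control; cytotoxicity annotated by morphology.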

Sequence of Cytochrome P450 2C19 (Homo sapiens) (P33261 whole entry, looked up): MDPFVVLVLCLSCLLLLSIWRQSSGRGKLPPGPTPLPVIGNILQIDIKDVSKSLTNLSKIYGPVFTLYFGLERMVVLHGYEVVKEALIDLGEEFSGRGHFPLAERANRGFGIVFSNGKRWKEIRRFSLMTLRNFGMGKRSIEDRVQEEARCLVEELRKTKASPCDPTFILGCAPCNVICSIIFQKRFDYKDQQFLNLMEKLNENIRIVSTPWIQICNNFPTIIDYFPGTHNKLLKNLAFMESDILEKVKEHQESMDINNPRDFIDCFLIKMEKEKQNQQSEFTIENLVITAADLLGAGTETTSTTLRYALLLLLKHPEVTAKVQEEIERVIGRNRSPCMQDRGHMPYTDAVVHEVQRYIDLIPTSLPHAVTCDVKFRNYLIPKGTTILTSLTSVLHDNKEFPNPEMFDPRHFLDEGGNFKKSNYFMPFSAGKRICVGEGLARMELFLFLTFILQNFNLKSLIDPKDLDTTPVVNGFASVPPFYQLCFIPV
Sequence of Glyceraldehyde-3-phosphate dehydrogenase (Homo sapiens) (P04406 whole entry, looked up): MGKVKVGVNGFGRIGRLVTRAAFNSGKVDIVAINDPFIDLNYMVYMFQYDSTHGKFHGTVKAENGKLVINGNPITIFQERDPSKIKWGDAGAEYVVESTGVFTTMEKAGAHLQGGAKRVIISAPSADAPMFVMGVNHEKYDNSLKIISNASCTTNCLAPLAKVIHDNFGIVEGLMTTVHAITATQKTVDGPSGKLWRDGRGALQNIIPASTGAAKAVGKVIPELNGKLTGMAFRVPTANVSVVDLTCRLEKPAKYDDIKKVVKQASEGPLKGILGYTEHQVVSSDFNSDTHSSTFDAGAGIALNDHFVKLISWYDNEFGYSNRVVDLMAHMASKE

Row | Compound | outcome [1] | outcome [2] | outcome [3] | AC50 [4] | outcome [5] | outcome [6] | AC50 [7] | AC50 [8] | outcome [4] | outcome [9] | outcome [7] | outcome [10] | outcome [8]
1 | N#CSCSc1nc2ccccc2s1 | inactive | inactive | inactive | 4.74 µM (active) | inactive | inactive | 0.651 µM (active) | 7.13 µM (active) |  |  |  |  | 
2 | COC(=O)c1ccc(I)cc1S(=O)(=O)NC(=O)Nc1nc(C)nc(OC)n1 | inactive |  | inactive |  | inactive | inactive |  |  | inactive | inactive | inactive | inactive | inactive
3 | COC(=O)c1ccc(CNS(C)(=O)=O)cc1S(=O)(=O)NC(=O)Nc1nc(OC)cc(OC)n1 | inactive |  | inactive |  | inactive |  |  |  | inactive | inactive | inactive | inactive | 
4 | CCOC(=O)COc1cc(-n2ncc(C(F)(F)F)c(C)c2=O)c(F)cc1Cl | inactive |  | inactive |  |  |  | 0.458 µM (active) |  | inactive |  |  | inactive | inactive
5 | Oc1ccc(C(c2ccc(O)cc2)C(Cl)(Cl)Cl)cc1 | inactive |  | inactive |  | inactive | inactive | 17.1 µM (active) |  | inactive |  |  |  | inactive
6 | CCCCC(CC)CN1C(=O)C2C3C=CC(C3)C2C1=O (stereo unspecified) | inactive |  | inactive | 20 µM (active) |  | inactive | 13 µM (active) |  |  |  |  |  | 
7 | CCOC(=O)NCCOc1ccc(Oc2ccccc2)cc1 | inactive |  | inactive |  |  | inactive | 15.4 µM (active) |  | inactive | inactive |  |  | 
8 | CCNc1nc(N)nc(Cl)n1 | inactive |  | inactive |  | inactive | inactive |  |  | inactive |  | inactive | inactive | 
9 | CN(C)C(=O)Nc1ccc(Cl)c(Cl)c1 | inactive | inactive | inactive | 4.24 µM (active) |  | inactive |  |  |  |  | inactive |  | inactive
10 | COC(=O)CSc1cc(N=c2sc(=O)n3n2CCCC3)c(F)cc1Cl | inactive |  | inactive |  |  |  | 0.0125 µM (active) |  | inactive | inactive |  | inactive | 
11 | CC(C)(c1ccc(O)cc1)c1ccc(O)cc1 | inactive |  | inactive |  | inactive | inactive | 57 µM (active) and 66.2 µM (active) |  | inactive |  |  | inactive | inactive
12 | CSC(=O)c1cccc2nnsc12 | inactive |  | inactive | 20 µM (active) |  | inactive | 12.7 µM (active) |  |  |  |  |  | inactive
13 | CCCN(CCC)c1c([N+](=O)[O-])cc(C(F)(F)F)c(N)c1[N+](=O)[O-] | inactive |  | inactive | 3.83 µM (active) |  | inactive |  |  |  |  | inactive | inactive | 
14 | S=C(S)NCCNC(=S)S.[Mn+2].[S-]C([S-])=NCCN=C([S-])[S-].[Zn+2] | inactive | inactive | inactive |  |  | inactive | 29.3 µM (active) |  |  |  | inactive |  | 
15 | CCCN(CCC)C(=O)SCC | inactive |  | inactive |  | inactive |  |  |  | inactive | inactive | inactive | inactive | 
